Here are results for 25 compounds from the supplement of paper PMC10037445.

Assay [1] has as its system RAW-Dual. Briefly: NF-kB SEAP reporter activity, fold change vs agonist alone; higher = enhanced NF-kB activity. In short, it runs like this: (§1)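 Library stock was pin-tooled at 50 nL into 384-well plates of RAW-Dual macrophages (50,000 cells/well, DMEM), followed 1 h later by a PRR agonist, and the cells were kept at 37 °C, 5% CO2. Supernatant collected after 20 hours was read for IRF by QuantiLuc luminescence and for NF-κB by QuantiBlue absorbance at 620 nm. Reporter activity is fold change over agonist-alone wells, and a well counted as cytotoxic when its IncuCyte confluency was below 70% of agonist controls in both mask sets.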

Assay [2] concerns RAW-Dual. The assay can be described thus: NF-kB SEAP reporter activity, fold change vs agonist alone; cytotoxicity flag (confluency mask): not cytotoxic; higher = enhanced NF-kB activity. In short, it runs like this:
as §1

For assay [3], the system named is RAW-Dual. Briefly: NF-kB SEAP reporter activity, fold change vs agonist alone; cytotoxicity flag (confluency mask): cytotoxic (confluency <70% of control); higher = enhanced NF-kB activity. In short, it runs like this:
as §1

Where [4] appears, read: library stock concentration (final ~1000-fold dilution): 10 mM, cytotoxicity flag (confluency mask): not cytotoxic, agonist: Imiquimod (TLR7) […].
The mark [5] stands for this setting: library stock concentration (final ~1000-fold dilution): 10 mM, cytotoxicity flag (confluency mask): not cytotoxic, agonist: MPLA (TLR4) […].
Where [6] appears, read: agonist: ODN 1826 (TLR9) 0.5 ug/mL.
[7] abbreviates: agonist: Pam2CSK4 (TLR2/6) 0.1 ug/mL.
The mark [8] stands for this setting: agonist: Pam3CSK4 (TLR2/1) 0.1 ug/mL.
Where [9] appears, read: library stock concentration (final ~1000-fold dilution): 10 mM, cytotoxicity flag (confluency mask): cytotoxic (confluency <70% of control), agonist: Imiquimod (TLR7) […].
[10] abbreviates: library stock concentration (final ~1000-fold dilution): 10 mM, cytotoxicity flag (confluency mask): cytotoxic (confluency <70% of control), agonist: MPLA (TLR4) […].

Values joined by “and” are separate entries in the source; they are usually repeats but may differ in a detail not shown here. Equal entries are not always repeated. The full ranking holds about 2,900 compounds; the median of “NF-kB SEAP reporter activity, fold change vs agonist alone” is about 0.99, and the highest 2% start at about 2.6. Many of the other results were omitted from the sample, so the highest values are more common in it than they were.

On to `Cl.Cl.N/C(=N\OCC(O)CN1CCCCC1)c1cccnc1` (stereo not given), for which the “NF-kB SEAP reporter activity” value was 0.94 in the assay with RAW-Dual [1] (setting [4]) and 1.08 in the assay on RAW-Dual [1] (setting [5]).

On to `Cl.Cl.N/C(=N\OCC(O)CN1CCCCC1)c1cccnc1` (stereo not given) (library stock concentration (final ~1000-fold dilution): 10 mM), for which the “NF-kB SEAP reporter activity” value with RAW-Dual [2] (agonist: LPS (TLR4) 0.1 ug/mL) was determined as 1.1; in the assay on RAW-Dual [2] (setting [6]), 0.949; in the assay with RAW-Dual [2] (setting [7]), 1.15; in the assay with RAW-Dual [2] (setting [8]), 1.09.

On to `NC(CSC(c1ccccc1)(c1ccccc1)c1ccccc1)C(=O)O` (stereo not given), for which the “NF-kB SEAP reporter activity” value in the assay with RAW-Dual [1] (setting [4]) was 0.946; in the assay with RAW-Dual [1] (setting [5]), 0.976.

On to `NC(CSC(c1ccccc1)(c1ccccc1)c1ccccc1)C(=O)O` (stereo not given) (library stock concentration (final ~1000-fold dilution): 10 mM), for which the “NF-kB SEAP reporter activity” value was found to be 0.775 in the assay with RAW-Dual [2] (agonist: LPS (TLR4) 0.1 ug/mL), 0.732 in the assay on RAW-Dual [2] (setting [6]), 0.699 with RAW-Dual [2] (setting [7]) and 0.656 with RAW-Dual [2] (setting [8]).

`CC(C)c1nc(N(C)S(C)(=O)=O)nc(-c2ccc(F)cc2)c1C=CC(O)CC(O)CC(=O)O` (stereo not given): the “NF-kB SEAP reporter activity” value in the assay on RAW-Dual [1] (setting [4]) came to 0.909; in the assay on RAW-Dual [1] (setting [5]), 1.05.

Consider `O=C(O)CC(O)CC(O)C=Cc1c(C2CC2)nc2ccccc2c1-c1ccc(F)cc1` (stereo not given) (library stock concentration (final ~1000-fold dilution): 10 mM), for which the “NF-kB SEAP reporter activity” value in the assay with RAW-Dual [2] (agonist: LPS (TLR4) 0.1 ug/mL) came to 3; in the assay on RAW-Dual [2] (setting [6]), 3; in the assay with RAW-Dual [2] (setting [7]), 2.4; in the assay with RAW-Dual [2] (setting [8]) it was 3.31.

In the case of `CC(C)c1nc(N(C)S(C)(=O)=O)nc(-c2ccc(F)cc2)c1C=CC(O)CC(O)CC(=O)O` (stereo not given) (library stock concentration (final ~1000-fold dilution): 10 mM), the “NF-kB SEAP reporter activity” value in the assay on RAW-Dual [2] (agonist: LPS (TLR4) 0.1 ug/mL) is 1.43; with RAW-Dual [2] (setting [6]), 1.24; with RAW-Dual [2] (setting [7]), 1.01; in the assay with RAW-Dual [2] (setting [8]), 1.2.

As to `CC(C)n1c(C=CC(O)CC(O)CC(=O)O)c(-c2ccc(F)cc2)c2ccccc21` (stereo not given) (library stock concentration (final ~1000-fold dilution): 10 mM), the “NF-kB SEAP reporter activity” value in the assay on RAW-Dual [2] (agonist: LPS (TLR4) 0.1 ug/mL) was 3.64; in the assay with RAW-Dual [2] (setting [6]) it was 2.92; with RAW-Dual [2] (setting [7]), 2.13; in the assay on RAW-Dual [2] (setting [8]), 3.38.

Consider `CC(C)c1nc(N(C)S(C)(=O)=O)nc(-c2ccc(F)cc2)c1/C=C/C(O)CC(O)CC(=O)O` (stereo not given), for which, in the assay on RAW-Dual [1] (setting [5]), the “NF-kB SEAP reporter activity” value is 1.1.

On to `CC(C)c1nc(N(C)S(C)(=O)=O)nc(-c2ccc(F)cc2)c1/C=C/C(O)CC(O)CC(=O)O` (stereo not given) (library stock concentration (final ~1000-fold dilution): 10 mM), for which the “NF-kB SEAP reporter activity” value with RAW-Dual [2] (agonist: LPS (TLR4) 0.1 ug/mL) was 0.973; in the assay on RAW-Dual [2] (setting [6]), 1.18; in the assay with RAW-Dual [2] (setting [7]), 1.21; with RAW-Dual [2] (setting [8]), 1.1.

`O=C(O)CC(O)CC(O)C=Cc1c(C2CC2)nc2ccccc2c1-c1ccc(F)cc1` (stereo not given): the “NF-kB SEAP reporter activity” value turned out to be 2.52 with RAW-Dual [1] (setting [4]) and 2.05 in the assay with RAW-Dual [1] (setting [5]).

In the case of `CC(C)n1c(C=CC(O)CC(O)CC(=O)O)c(-c2ccc(F)cc2)c2ccccc21` (stereo not given), the “NF-kB SEAP reporter activity” value with RAW-Dual [1] (setting [4]) was 2.45; in the assay on RAW-Dual [1] (setting [5]) it was 2.14.

With `CC(C)c1c(C(=O)Nc2ccccc2)c(-c2ccccc2)c(-c2ccc(F)cc2)n1CCC(O)CC(O)CC(=O)O` (stereo not given) (library stock concentration (final ~1000-fold dilution): 10 mM), the “NF-kB SEAP reporter activity” value with RAW-Dual [2] (agonist: LPS (TLR4) 0.1 ug/mL) was 1.85 and 2.93; with RAW-Dual [2] (setting [6]), 1.49 and 1.82; with RAW-Dual [2] (setting [7]), 1.03 and 1.49; in the assay on RAW-Dual [2] (setting [8]) it was 1.3 and 1.42.

For the compound `O=c1[nH]c(=S)[nH]c2nc(-c3ccccc3)c(-c3ccccc3)nc12`, the “NF-kB SEAP reporter activity” value with RAW-Dual [1] (setting [4]) is 0.796; in the assay with RAW-Dual [1] (setting [5]), 0.977.

`O=c1[nH]c(=S)[nH]c2nc(-c3ccccc3)c(-c3ccccc3)nc12` (library stock concentration (final ~1000-fold dilution): 10 mM): the “NF-kB SEAP reporter activity” value with RAW-Dual [2] (agonist: LPS (TLR4) 0.1 ug/mL) came to 0.947; in the assay with RAW-Dual [2] (setting [6]) it was 0.854; in the assay with RAW-Dual [2] (setting [7]) it was 0.938; in the assay on RAW-Dual [2] (setting [8]), 0.926.

As to `Br.CCCc1cc(-c2nc(-c3ccc(C)cc3)cs2)ccn1`, the “NF-kB SEAP reporter activity” value in the assay with RAW-Dual [1] (setting [9]) was 1.1; in the assay with RAW-Dual [1] (setting [10]), 1.37.

As for `Br.CCCc1cc(-c2nc(-c3ccc(C)cc3)cs2)ccn1` (library stock concentration (final ~1000-fold dilution): 10 mM), the “NF-kB SEAP reporter activity” value stood at 1.54 in the assay with RAW-Dual [3] (agonist: LPS (TLR4) 0.1 ug/mL), 1.04 in the assay on RAW-Dual [3] (setting [6]), 1.07 with RAW-Dual [3] (setting [7]) and 0.895 in the assay on RAW-Dual [3] (setting [8]).

On to `Cc1cccc(CN2CCN(C(c3ccccc3)c3ccc(Cl)cc3)CC2)c1.Cl.Cl` (stereo not given), for which the “NF-kB SEAP reporter activity” value with RAW-Dual [1] (library stock concentration (final ~1000-fold dilution): 2 mM, cytotoxicity flag (confluency mask): not cytotoxic, agonist: Imiquimod (TLR7) […]) stood at 0.843; with RAW-Dual [1] (library stock concentration (final ~1000-fold dilution): 2 mM, cytotoxicity flag (confluency mask): not cytotoxic, agonist: MPLA (TLR4) […]), 1.15.

Consider `Cc1cccc(CN2CCN(C(c3ccccc3)c3ccc(Cl)cc3)CC2)c1.Cl.Cl` (stereo not given) (library stock concentration (final ~1000-fold dilution): 2 mM), for which the “NF-kB SEAP reporter activity” value with RAW-Dual [2] (agonist: LPS (TLR4) 0.1 ug/mL) is 1.51; with RAW-Dual [2] (setting [6]), 0.87; in the assay with RAW-Dual [2] (setting [7]) it was 0.931; in the assay on RAW-Dual [2] (setting [8]) it was 0.984.

Consider `Brc1ccc(C2CN3CCSC3=N2)cc1.O=C(O)C(=O)O` (stereo not given) (library stock concentration (final ~1000-fold dilution): 10 mM), for which the “NF-kB SEAP reporter activity” value in the assay on RAW-Dual [2] (agonist: LPS (TLR4) 0.1 ug/mL) worked out at 1.48; with RAW-Dual [2] (setting [6]), 0.888; in the assay on RAW-Dual [2] (setting [7]), 0.956; in the assay on RAW-Dual [2] (setting [8]), 1.01.

On to `Brc1ccc(C2CN3CCSC3=N2)cc1.O=C(O)C(=O)O` (stereo not given), for which the “NF-kB SEAP reporter activity” value in the assay with RAW-Dual [1] (setting [4]) turned out to be 0.948; in the assay with RAW-Dual [1] (setting [5]) it was 1.01.

Regarding `CC(=N)NCc1cccc(CN)c1.Cl.Cl`, the results for the “NF-kB SEAP reporter activity” value with RAW-Dual [1] (setting [4]) and with RAW-Dual [1] (setting [5]) were 1.08 and 1.03, respectively.

Take `CC(=N)NCc1cccc(CN)c1.Cl.Cl` (library stock concentration (final ~1000-fold dilution): 10 mM): the “NF-kB SEAP reporter activity” value in the assay with RAW-Dual [2] (agonist: LPS (TLR4) 0.1 ug/mL) stood at 0.956; in the assay with RAW-Dual [2] (setting [6]), 1.03; in the assay with RAW-Dual [2] (setting [7]), 1.02; in the assay on RAW-Dual [2] (setting [8]) it was 0.859.

For the compound `CNC1CCC(c2ccc(Cl)c(Cl)c2)c2ccccc21.Cl` (stereo not given), the results for the “NF-kB SEAP reporter activity” value with RAW-Dual [1] (setting [9]) and in the assay on RAW-Dual [1] (setting [10]) were 1.64 and 1.56, respectively.

As to `CNC1CCC(c2ccc(Cl)c(Cl)c2)c2ccccc21.Cl` (stereo not given) (library stock concentration (final ~1000-fold dilution): 10 mM), the “NF-kB SEAP reporter activity” value in the assay with RAW-Dual [3] (agonist: LPS (TLR4) 0.1 ug/mL) worked out at 0.879; with RAW-Dual [3] (setting [6]), 0.405; in the assay with RAW-Dual [3] (setting [7]), 0.42; in the assay with RAW-Dual [3] (setting [8]), 0.484.
